From PubChem BioAssay (Tox21) come the findings set out here.

A number with no mark means an inactive call. Calls of active or inactive are those of the source. Calls come from the whole dose curve; as a rule, active = well fitted curve in the direction sought with a large enough effect in the repeat runs; inconclusive = weak or mixed curves; inactive = flat fitted curve, though single readings scatter.
% is set by controls: 0 for no effect and ±100 for the full control effect.

The assay can be described thus: qHTS assay to test for compound auto fluorescence at 590 nm (red) in HepG2 cell free culture (AID 720684). The settings on record: cell-free medium autofluorescence, red 540/590 nm; series mostly up to 91.3 µM. The source says:
U.S. Tox21 Program National Center for Advancing Translational Sciences [NCATS] NIH Chemical Genomics Center [NCGC] U.S. Environmental Protection Agency [EPA] National Institutes of Environmental Health Sciences [NIEHS] National Toxicology Program [NTP] U.S. Food and Drug Administration [FDA] Tox21 Assay Overview: Compound auto fluorescence often interferes with screening of the compound library against various biological targets and signaling pathways. Some of these compounds may have fluorophoric properties. Such properties may interfere with the assay outputs resulting in false positives and/or negatives. To decrease such complications and ensure the compound activities are relevant in terms of biological response, the Tox21 10K compound library was screened for auto fluorescence. From the fluorophores used as reporter signals in our screening assays, the auto fluorescence equivalencies of compounds against three fluorophores have been evaluated: Triamterene, Fluorescein and Rose Bengal sodium for blue, green and red fluorescence, respectively. The fluorescence intensities were measured using Excitation/Emission wavelengths at 405/460nm, 485/535nm and 540/590nm for blue, green and red labels, respectively. This assay includes the red fluorescence data.
Tox21 Assay Protocol Summary: 5 uL of culture medium (MEM containing 10% FBS) per well was dispensed into black wall/clear bottom 1536-well plates using a Multidrop Combi Dispenser (ThermoFisher Scientific, Waltham, MA). After 23 nL compound or DMSO vehicle was transferred into assay plate by a pintool work station (Kalypsys, San Diego, CA), fluorescence intensities in the assay plates were measured by an Envision (PerkinElmer, Shelton, CT) plate reader using three labels for measuring blue, green and red fluorescence at […] 460, 535 and 590nm respectively.
(In general: In qHTS, concentration-response curves come from the screen itself.)
On to `C=CC(C)(CCC=C(C)C)OC(=O)CC(C)C` (stereo not given), for which the result was inactive.

Take `CC1CC(C)C(=O)C1=O` (stereo not given): the result was inactive.

As to `CCOc1ccccc1O[C@H](c1ccccc1)[C@H]1CNCCO1`, the outcome was inactive.

Turning to `CC(C)C(O)(c1ccc(OC(F)(F)F)cc1)c1cncnc1` (stereo not given), the result was inactive.

On to `CC(C)(O)c1ccc(CNC(=O)c2cccnc2Oc2ccc3nonc3c2)cc1`, for which the compound was classed as inactive.

With `CCC1CO1` (stereo not given), the outcome was inactive.

Consider `Cc1cccc(N(C)C(=S)Oc2ccc3c(c2)CCC3)c1`, for which the outcome was inactive.

As to `COc1cc(C(=O)NC2CCN(C)CC2)ccc1Nc1ncc2c(n1)N(C1CCCC1)CC(F)(F)C(=O)N2C`, the result was inactive.

Take `CCOc1cccc(-n2cc(C(=O)N3CCN(c4cc(C(=O)O)c5ccccc5c4)CC3)nc2-c2ccc(C)cc2)c1`: the result was inactive.

On to `Oc1ccc(Cl)c2cccnc12`, for which the compound was classed as inactive.

On to `OCCN1CCN(CCCN2c3ccccc3Sc3ccc(Cl)cc32)CC1`, for which the fluorescence, % of Rose Bengal is -0.146% [at 18.6 µM].

With `CC(C)(C)C(=O)C(=O)O`, the call was inactive.

For `Nc1cccc2c1CN(C1CCC(=O)NC1=O)C2=O` (stereo not given), the compound was classed as inactive.

Consider `CCOC(=O)/C=C/C(=O)OCC`, for which the compound was called inactive.

As for `CC1(C)[C@@H](OC(=O)CCC(=O)O)CC[C@]2(C)[C@H]3C(=O)C=C4[C@@H]5C[C@@](C)(C(=O)O)CC[C@]5(C)CC[C@@]4(C)[C@]3(C)CC[C@@H]12`, the fluorescence, % of Rose Bengal was 0.105% [at 18.6 µM].

With `CC(=O)Oc1ccc([N+](=O)[O-])cc1CCl`, the compound was called inactive.

For `CC1=C(Br)C(=O)C(Br)=C/C1=C(/c1ccccc1S(=O)(=O)O)c1cc(Br)c(O)c(Br)c1C`, the call was inactive.

As for `O=c1cc(-c2ccccc2)oc2ccc3ccccc3c12`, the compound was classed as inactive.

Turning to `CCOC(=O)c1ccc(OCCN2C[C@H](O)[C@@H](O)[C@H](O)[C@H]2CO)cc1`, the call was inactive.

With `CCOc1ccc(Cc2nccc3cc(OCC)c(OCC)cc23)cc1OCC`, the fluorescence, % of Rose Bengal was 0.0721% [at 18.6 µM].

Turning to `CC1(CN2CCC(n3c(=O)[nH]c4ccccc43)CC2)OCc2ccccc2-n2cccc21` (stereo not given), the outcome was inactive.

As to `C=C1c2cccc(O)c2C(O)=C2C(=O)[C@]3(O)C(O)=C(C(N)=O)C(=O)[C@@H](N(C)C)[C@@H]3[C@@H](O)[C@H]12`, the fluorescence, % of Rose Bengal was -0.515% [at 18.6 µM].

Turning to `CCCCC(CC)CN` (stereo not given), the result was inactive.

Consider `Oc1cccc(O)c1O`, for which the result was inactive.

`O=C(O)c1ccc(OCCCOc2ccc(C(=O)O)cc2)cc1`: the outcome was inactive.

For `Cc1ccco1`, the compound was classed as inactive.

Turning to `CCCCCCCCOc1ccc(C(=O)O)cc1`, the outcome was inactive.

In the case of `CCCCCCCCCCCCCCN(CCO)CCO`, the result was inactive.

For the compound `NC1[C@H]2CN(c3nc4c(cc3F)c(=O)c(C(=O)O)cn4-c3ccc(F)cc3F)C[C@@H]12` (stereo not given in full), the compound was called inactive.

As to `O=Cc1c2ccccc2c(Cl)c2ccccc12`, the call was inactive.

Regarding `CC[N+](CC)(CCNC(=O)C(=O)NCC[N+](CC)(CC)Cc1ccccc1Cl)Cc1ccccc1Cl`, the call was inactive.

On to `O=c1cc(-c2ccccc2)oc2cc(O)cc(O)c12`, for which the call was inactive.

As to `Oc1cc2c(cc1O)[C@H]1c3ccc(O)c(O)c3OC[C@@]1(O)C2`, the compound was classed as inactive.

In the case of `C=C(C)C(=O)OCCOCCOC(=O)C(=C)C`, the outcome was inactive.

As to `C=CCc1ccccc1OCC(O)CNC(C)C` (stereo not given), the compound was classed as inactive.

Turning to `CN(C)CCN1C(=O)c2ccccc2N(C)c2ccccc21`, the outcome was inactive.

On to `CN1CC(=O)N2[C@H](c3ccc4c(c3)OCO4)c3[nH]c4ccccc4c3C[C@@H]2C1=O`, for which the call was inactive.

Turning to `CC(=O)c1ccc([N+](=O)[O-])cc1`, the compound was called inactive.

For `C[C@@H]1CN(CCCn2c3ccccc3c3ccccc32)C[C@H](C)N1`, the outcome was inactive.

Consider `O=[N+]([O-])c1ccc(O/N=C/c2cc(Br)c(O)c(Br)c2)c([N+](=O)[O-])c1`, for which the compound was classed as inactive.
